Results: ChEMBL document CHEMBL1201862, “PubChem BioAssay data set” (2004)
Hit rate of the full screen: of about 48,000 sequences, about 6,100 (13%) were called active. Rule as the data show it: active = GI50 up to about 1.1 µM and inactive = higher. For the sample, actives were picked, then their nearest neighbours and some sequences at random. Results with a measured potency or affinity are listed apart.

The substances below were run on SR.

Point of comparison: “[Bis(aminomethyl)pentamethylenesilane]dichloropaltinum(II), CHEMBL2146202”, GI50 1490 nM. Against it:
- CISPLATIN, CHEMBL11359 — 2.4-fold lower, 618 nM
- [Bis(aminomethyl)pentamethylenesilane]tetrachloropaltinum(IV), CHEMBL2146204 — 3.5-fold lower, 422 nM
- [Bis(aminomethyl)tetramethylenesilane]tetrachloropaltinum(IV), CHEMBL2146189 — 3-fold lower, 499 nM
- [Bis(aminomethyl)dimethylsilane]tetrachloroplatinum(IV), CHEMBL2146190 — 2.3-fold higher, 3440 nM
- [Bis(aminomethyl)tetramethylenesilane]dichloropaltinum(II), CHEMBL2146205 — 2.4-fold higher, 3520 nM
- [Bis(aminomethyl)diethylsilane]tetrachloroplatinum(IV), CHEMBL2146203 — 3.9-fold lower, 382 nM
- mu-(1,7-nanodiamine-N,N')bis-(cis-aminedichloroplatimum (II)), CHEMBL2146215 — 1.9-fold higher, 2780 nM
